Sampled rows, rich in hits. Any-hit rate of the full collection: about 0.34%.
Luc counter: Counterscreen for Luciferase (Kinase-Glo TM) Inhibition; Luciferin 4-monooxygenase (Photuris pensylvanica), Q27757; Kinase-Glo luciferase, ATP luminescence, 8 min; Potency, µM (titrated, usually from 38.3 µM), for inactives: at the top dose activity change, negative = inhibition, actives largely listed as inhibitors; actives 0.28% (n = 200,000); AID 1379, 2008; further: potency means the concentration at half of the fitted maximal effect; on the % scale 0 is the no-effect control and ±100 the full control effect; nearly all actives have a fitted effect of over 60% in size
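Recombinant Kinase-Glo luciferase, 10 uM ATP (linear range), luciferin; imidazole pH 7.2 / KCl / MgCl2 / Tween / BSA buffer; 8 min RT; luminescence.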
IMPase Li inh: qHTS Assay for Identifying the Cell-Membrane Permeable IMPase Inhibitors: Potentiation with Lithium; actives 0.35% (n = 210,000); Potency, µM (highest dose often 59.4 µM), without a hit: top-dose activity, negative = IMPase inhibition, hits mostly inhibitors; CHO-M1 cells, IP1 TR-FRET (IP-One), carbachol + lithium; AID 1457, 2008;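 further: IP1 builds up when IMPase is blocked and the TR-FRET signal falls; potency means the concentration at half of the fitted maximal effect; plate controls were basal vehicle for no effect and high inhibitor control for full effect; nearly all actives have a fitted effect of over 50% in size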
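CHO-M1, 2000 cells/well, 16–30 h culture; cpd + low Li+, 30 min 37C; lysis with d2-IP1/Eu-anti-IP1 Ab, 10 min RT; TR-FRET 665/620 ratio and 620 channel; AC50 via Hill.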
Lamin A splicing: qHTS Assay for Modulators of Lamin A Splicing; HeLa LMNA splicing GFP/RFP minigene ratio, 48 h; Potency, µM (top dose mostly 46.1 µM), for the others: at the highest dose ratio change, negative = inhibition, hits mostly inhibitors; actives 0.01% (n = 200,000); AID 1487, 2009; active means well fitted inhibition curve with a large enough effect in the signal ratio, with a control signal flat, not every such curve was filed as active; inconclusive means small, poorly fitted or top-dose-only effect, or effect the other way, or a change in a side signal; the % refers to the signal ratio; further: potency means the concentration at half of the fitted maximal effect; on the % scale 0 is the no-effect control and ±100 the full control effect
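S3 HeLa stable clones carrying a lamin A-EGFP splicing minigene plus DsRed2 were seeded at 600 cells/well in Opti-MEM with 2% FBS, pin-dosed and incubated 48 h at 37°C. Acumen cytometry (488 nm) gave the GFP/RFP total-intensity ratio.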
TCR act: Activators of T cell receptors: qHTS campaign; primary human leukocytes, anti-CD3, IL-2 HTRF, 48 h; Potency, µM (highest dose often 9.22 µM), without a hit: at the highest dose activation of IL-2 secretion, hits mostly activators; 330,000 tested, under 10 active; AID 504894, 2011; further: % of control where 0% means no effect
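1) Mix primary human leukocytes, a-CD3 beads and compound. 2) Incubate 48 hr. 3) Add HTRF IL-2 reagents (a-IL-2-K, a-IL-2-d2).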
Active calls of the source: *; u = inconclusive; x = not tested or not shown; [ ] = remark or other dose. Unless noted, the call rests on the fitted dose curve; in most records, active means well fitted curve in the direction sought with a large enough effect; inconclusive means small, poorly fitted or top-dose-only effect, or another doubt; inactive means no such curve, though single readings can be large; an effect the other way counts as inactive or inconclusive.

SMILES	Luc counter	IMPase Li inh	Lamin A splicing	TCR act
COC(=O)c1sc(N2C(=O)C(O)=C(C(=O)c3ccc(C)o3)C2c2ccco2)nc1C (stereo not drawn)	x	x	x	-2%
Cc1cc(N2C(=O)C(O)=C(C(=O)c3ccc(C)o3)C2c2cccs2)no1 (stereo not drawn)	-2%	10µM*	2%	3%
Cc1ccc(CNC(=O)CC2Nc3c4ccccc4nc(=S)n3C2=O)cc1 (stereo not drawn)	-1%	5.6µM*	x	x
CCOC(=O)C(=O)Nc1cc(C)on1	13µM*	5%	x	1%
Cc1ccc(C=C2C(=O)c3ccccc3C2=O)s1	7.1µM*	52%[38.3 µM]	7%	-5%
O=C(C1=C(O)C(=O)N(CCCN2CCOCC2)C1c1ccccn1)c1cccs1 (stereo not drawn)	-13%	24%[38.3 µM]	u	x
Cc1ccc(-c2nc(=S)c3c(n2Cc2ccco2)CCCC3)cc1	-1%	u	-13%	2%
Cc1ccc(NC(=O)Cn2c(SCc3ccc(F)cc3)nc3cccnc32)cc1F	x	x	17%[46 µM]	x
O=C(NCCN1CCN(c2ccccc2)CC1)c1ccc2c(c1)[nH]c(=S)n1c3ccccc3nc21	-1%	10µM*	x	-35%
CCOc1ccc(OCc2cccc(C(=O)O)c2)cc1	11µM*	-14%[38.3 µM]	3%	4%
COc1ccc(Cc2nnc(NC(=O)C(C)C)s2)cc1	x	x	x	7%
COc1ccc(-c2nc3scc(CCNS(=O)(=O)c4cccc(C(C)=O)c4)n3n2)cc1	x	x	20%[46 µM]	x
NC[C@@H](O)CSCc1ccc(Cl)cc1	-2%[7.66 µM]	-7%	x	x
C=CC[C@@H](CC(=O)N(CCO)Cc1ccccc1)C(=O)NC[C@H](OC(=O)[C@@H](CC=C)Cc1ccc(F)cc1)c1ccccc1	x	x	x	-2%
CCOc1ccc(/C(O)=C2/C(=O)C(=O)N(CCOCCO)C2c2ccccc2)cc1 (stereo not drawn)	-4%	11µM*	9%	-1%
O=C(CCC(=O)Nc1nnc(C2CCCCC2)s1)NCc1cccs1	-3%	14µM*	5%	-2%
COc1cccc(C=Nc2ccc(N3CCOCC3)cc2)c1O	x	x	x	-13%
CN(C)c1ccc(/C=C/c2nc3ccccc3s2)cc1	11µM*	-7%[38.3 µM]	3%	2%
CCn1c(C)c(CCC(=O)O)c(=O)n2nc(-c3ccccc3OC)cc12	0%	10µM*	0%	-5%
S=C(NC1CCCCC1)N1CCN(c2ccccn2)CC1	-3%	-5%	-17%	5%[46.1 µM]
Cc1nn(CCC(=O)Nc2ccc(Cl)cc2)c(C)c1S(=O)(=O)N1CCCCC1	x	x	11%[46 µM]	x
COc1ccc(-c2cn3c(n2)sc2cc(C(=O)NCc4ccccc4)ccc23)cc1	x	x	10%[46 µM]	x
C(=C\c1ccc2ccccc2n1)/c1ccccc1	x	x	u	-2%
Fc1ccc(-c2nc3n(n2)Cc2ccccc2-3)cc1	11µM*	18%[38.3 µM]	-15%	7%
Cc1cc(C)c(OCC(=O)Nc2ccc3c(c2)OCO3)cc1C	5%	10µM*	-1%	7%
SMILES	Luc counter	IMPase Li inh	Lamin A splicing	TCR act
COC(=O)c1ccc(CNC(=O)c2ccc(S(=O)(=O)N(C)c3ccccc3OC)cc2)cc1	x	x	x	-2%
O=c1c2[nH]c3ccc(Br)cc3c2ncn1CCCn1ccnc1	-3%	5.6µM*	u	2%
Cc1ccc(C(=O)O)cc1N1C(=O)c2cccc3cc(Br)cc(c23)C1=O	0%	2.2µM*	-7%	0%
Cc1ncoc1C(=O)Nc1ncc([N+](=O)[O-])s1	11µM*	0%	u	-1%
CN(C)CCN1C(=O)C(O)=C(C(=O)c2cc3ccccc3o2)C1c1cccc(Br)c1 (stereo not drawn)	5%	11µM*	-3%	2%
COc1ccc(NC2CCCN(C(=O)c3cn(C)c4ccccc34)C2)cc1 (stereo not drawn)	x	x	x	6%
Cc1cc(NC(=O)c2cccs2)ncc1NC(=O)c1cccc(F)c1	-10%	-4%	x	9%
Cc1cccc(-n2c(=S)[nH]c3c(oc4ccccc43)c2=O)c1	-3%	8.9µM*	u	-7%[46.1 µM]
Cc1ccc(/C=C/c2nc3ccccc3[nH]2)cc1	x	x	-11%[46 µM]	x
COc1ccccc1-c1n[nH]c(=S)n1-c1ccccc1	4%	2µM*	u	-23%
Cc1cc(C(=O)COC(=O)c2ccc(F)cc2F)c(C)n1C1CC1	x	x	x	1%
CCCN1C(=O)C2(C(C(=O)c3ccc(C)o3)=C(O)C(=O)N2CCCN2CCOCC2)c2ccccc21 (stereo not drawn)	2%	10µM*	5%	-5%
CCOc1ccc(N=Cc2c(C)[nH]n(-c3nc4ccccc4[nH]3)c2=O)cc1	8.9µM*	-4%	-2%	-2%[46.1 µM]
COc1ccc(C(=O)Nc2ccc(N3CCN(c4ccc(OC)cc4)CC3)c(C#N)c2)cc1	15%	1.8µM*	-2%	-18%
CCNc1ncc2nc(-c3ccccc3)c(=O)n(CCc3ccccc3)c2n1	-2%	-27%	x	x
